High-throughput results from PubChem.
TRPML1 agonist = qHTS for Agonists of the Human Mucolipin Transient Receptor Potential 1 (TRPML1); Mucolipin-1 (Homo sapiens), Q9GZU1; TRPML1-expressing cells, Ca2+ dye fluorescence, FDSS; activation, % (concentration not given with the values); hit rate 0.12% among 410,000; AID 624414, 2012; in the data active = activation above about 50%; inconclusive = mostly about 30% to 49%; also: 0% is about no effect
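Kinetic FDSS Ca2+ read in Tet-induced TRPML1-DL cells (ABD Ca8 dye plus quencher, 45-90 min RT loading): baseline, then compound, then 110 s agonist window; EC80 agonist 54-4 at 4uM final added afterwards for a 110 s antagonist window.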
Vif-A3F inh = qHTS for Inhibitors of Vif-A3F Interactions: qHTS; HeLa A3F-eYFP + Vif (tagged APOBEC3F with the HIV-1 protein that degrades it), YFP fluorescence increase; Potency, µM (titrated, usually from 46.1 µM), for inactives: top-dose activity, negative = active; hit rate 0.2% among 390,000; AID 602313, 2012; also: potency is read from the fitted curve at half-maximal effect; % of control where 0% means no effect; nearly all actives have a fitted effect of over 65% in size
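HeLa cells stably expressing Vif plus C-terminally eYFP-tagged A3F were seeded, incubated overnight at 37 deg C, dosed with compound, incubated overnight again at 37 deg C. Yellow fluorescence (Ex 488/Em 500-530) reported blocked Vif-mediated A3F-eYFP degradation.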
TRPML1 inh = qHTS for Inhibitors of the Human Mucolipin Transient Receptor Potential 1 (TRPML1). AID 624415, 2012. TRPML1-inducible cells, Ca2+ dye fluorescence, FDSS; active compounds read low; inhibition of EC80 agonist-evoked calcium signal. activity change, negative = inhibition, % (test concentration not listed). Mucolipin-1 (Homo sapiens), Q9GZU1. hit rate 0.02% among 390,000; in the data active = activity change below about -50%; inconclusive = between about -30% and that limit;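 also: stimulus is agonist 54-4 at its EC80 concentration; % is scaled to controls: 0 for no effect and ±100 for the full control effect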
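TRPML1-DL cells, Tet-induced overnight (~16 h, 37 °C) at 1,500 cells/well, were loaded with Ca8 no-wash dye plus quencher for 45-90 min at room temperature. Compounds were pinned during FDSS kinetic reading; agonist 54-4 at EC80 (4 uM final) then added.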
Vif-A3G inh = qHTS for Inhibitors of Vif-A3G Interactions: qHTS; DNA dC->dU-editing enzyme APOBEC-3G (Homo sapiens), Q9HC16; HeLa A3G-eYFP + Vif (tagged APOBEC3G with the HIV-1 protein that degrades it), YFP fluorescence, overnight; Potency, µM (doses to about 46.1 µM), for the others: at the highest dose activity, negative = active, most hits filed as inhibitors; hit rate 0.076% among 410,000; also: potency is read from the fitted curve at half-maximal effect; % is scaled to controls: 0 for no effect and ±100 for the full control effect; nearly all actives have a fitted effect of over 60% in size
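HeLa cells stably expressing Vif and C-terminally eYFP-tagged A3G, seeded overnight at 37 deg C, then exposed to compound by pintool overnight at 37 deg C. Rise in yellow fluorescence (Ex 488/Em 500-530, Acumen) marks blocked Vif-driven A3G degradation.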
12-LOX inh = Primary qHTS assay for inhibitors of human arachidonate 12S-lipoxygenase (ALOX12): Round 2. Polyunsaturated fatty acid lipoxygenase ALOX12 (Homo sapiens), P18054. purified 12hLO, xylenol orange hydroperoxide absorbance. Potency, µM (doses to about 108 µM), for the others: at the highest dose activity change, negative = inhibition, actives largely listed as inhibitors. hit rate 1.1% among 580,000; also: potency is read from the fitted curve at half-maximal effect; % is scaled to controls: 0 for no effect and ±100 for the full control effect
Target sequence (P18054 whole entry, looked up): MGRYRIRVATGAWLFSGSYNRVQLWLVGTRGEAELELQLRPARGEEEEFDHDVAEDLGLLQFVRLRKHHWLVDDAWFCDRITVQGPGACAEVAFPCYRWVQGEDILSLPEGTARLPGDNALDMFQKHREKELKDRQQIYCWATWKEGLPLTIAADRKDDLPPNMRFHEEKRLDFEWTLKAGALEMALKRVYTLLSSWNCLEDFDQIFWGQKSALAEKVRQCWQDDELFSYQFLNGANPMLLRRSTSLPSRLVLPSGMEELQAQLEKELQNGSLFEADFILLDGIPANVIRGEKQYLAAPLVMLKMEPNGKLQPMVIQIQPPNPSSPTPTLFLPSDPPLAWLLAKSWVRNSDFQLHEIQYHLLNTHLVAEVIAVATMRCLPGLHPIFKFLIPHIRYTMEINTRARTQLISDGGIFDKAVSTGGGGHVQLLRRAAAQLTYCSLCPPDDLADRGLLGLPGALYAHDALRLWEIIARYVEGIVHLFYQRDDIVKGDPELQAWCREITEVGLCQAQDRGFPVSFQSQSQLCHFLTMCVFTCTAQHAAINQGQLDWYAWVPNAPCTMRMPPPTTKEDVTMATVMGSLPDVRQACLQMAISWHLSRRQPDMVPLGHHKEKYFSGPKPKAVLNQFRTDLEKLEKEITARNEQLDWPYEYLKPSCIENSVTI
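Purified human 12hLO (150 nM final) in 25 mM Hepes, 0.01% Triton X-100, pH 7.0 was preincubated 15 min at room temperature with compound. Then 40 uM arachidonic acid was added, 30 min. Hydroperoxide was read by Fe-XO absorbance ratio 573/405 nm.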
Glioma ERSR ind = qHTS for Inducers of the Endoplasmic Reticulum Stress Response (ERSR) in Human Glioma: qHTS; U87-MG GRP78 promoter luciferase reporter, 16 h; hit rate 0.02% among 420,000; Potency, µM, for inactives: at the highest dose activation, actives largely listed as activators; also: potency is read from the fitted curve at half-maximal effect; series mostly up to about 76 µM; % of control where 0% means no effect; nearly all actives have a fitted effect of over 35% in size
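ERSR induction read as luciferase luminescence (Bright-Glo, 10 min at room temperature) in stably transfected human U87-MG glioma cells exposed to compounds for 16 h, using GRP78 as sensor.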
Starred values were filed as active, the others as inactive; ? = inconclusive; / = not tested or not shown; ! = a repeat was not active. Shown are actives, neighbours in structure and some others; about 1.3% of the full set was active somewhere. Unless noted, calls follow the shape of the dose curve; as a rule, active = well fitted curve in the direction sought with a large enough effect; inconclusive = small, poorly fitted or top-dose-only effect, or another doubt; inactive = no such curve, though single readings can be large; an effect the other way counts as inactive or inconclusive.

SMILES | TRPML1 agonist | Vif-A3F inh | TRPML1 inh | Vif-A3G inh | 12-LOX inh | Glioma ERSR ind
CC(C)Nc1nc(NC(N)=S)nc(NC(C)C)n1 | -1 | -7% | 8 | 3% | ? | -5%
COc1ccc(N=C2S[C@H]3[C@H]([C@@H](O)[C@H](O)C[C@@H]3C(N)=O)N2Cc2ccc(F)cc2)cc1 | / | / | / | / | 52% | /
CSc1ccc(C2NC(=O)c3ccccc3N2)cc1 (stereo not drawn) | 8 | -2% | 11 | 10µM* | ? | -1%
COc1ccc(NC(=O)Nc2nnc(N3CCCC3)s2)cc1OC | / | / | / | / | 12% | /
NC(=O)c1c(NC(=O)c2ccc(F)cc2)sc2c1CCC2 | -1 | ? | 3 | -11% | 18µM* | 0%
Cc1ccc2c(=O)cc(C(=O)Nc3nonc3-c3ccc4c(c3)CCCC4)oc2c1 | / | / | / | / | -6% | /
CN1CCN(c2ccnc(-c3ccoc3)n2)CC1 | / | / | / | / | 22µM* | 1%
O=C(NC(=S)Nc1ccc2c(c1)OCO2)c1ccccc1 | 1 | 8% | 21 | -3% | 73% | 2%
CC(C)Oc1ccc(/C=N/NC(N)=S)cc1 | 0 | -8% | 2 | -22% | ? | 3%
COc1cc(C=C2C(=O)c3ccccc3C2=O)cc(OC)c1OC | 0 | 25µM* | 4 | -10% | ? | -4%
Cn1nc(CC(=O)Nc2ccccc2O)c2ccccc2c1=O | / | / | / | / | -15% | /
CCCOc1cccc(C2C(C(=O)c3cc4ccccc4o3)=C(O)C(=O)N2c2cc(C)on2)c1 (stereo not drawn) | 2 | ? | 7 | -2% | ? | -3%
OCc1cccc(Nc2nc(-c3cccs3)nc3ccccc23)c1 | / | / | / | / | -17% | /
O=C(O)c1ccc(-n2cccc2/C=N\NC(=O)c2cc3cc(Br)ccc3o2)cc1 | 1 | 9% | 7 | -6% | 35µM* | -1%
O=C1/C(=C/c2c[nH]c3ccccc23)CCC/C1=C\c1c[nH]c2ccccc12 | 4 | 22µM* | -11 | ? | -25% | 2%
CCCCN=Cc1c(C)[nH]n(-c2ccccc2)c1=S | 4 | ? | 36 | 2% | 22µM* | -1%
CC1CCN(C(=O)C(=O)N2CCN(c3nc(-c4ccco4)c4c(c3C#N)CCCC4)CC2)CC1 | / | / | / | / | 32µM* | /
CCCCN(C(=O)c1cccnc1OCC)c1c(N)n(CCC)c(=O)[nH]c1=O | / | / | / | / | 26% | /
Cc1c(C(=O)NN2CCCCC2)nn(-c2ccc(Cl)cc2Cl)c1-c1ccc(Cl)cc1 | / | / | / | / | 24µM*! | 3%
O=C(/C=C/c1ccc(-c2ccccc2)o1)c1ccccc1 | 2 | 3% | 31 | -24% | ? | 5%
CN(Cc1nc2ccsc2c(=O)[nH]1)C(=O)COc1cccc(F)c1 | / | / | / | / | 5µM* | /
COc1ccc(C=CC(=O)c2ccc([N+](=O)[O-])cc2)cc1 | 0 | ? | 3 | -1% | -5% | -1%
Cc1ccc(-c2cc3n(c2)CCc2ccccc2-3)cc1 | / | / | / | / | 16µM* | /
Cc1ccccc1CN1CCC(N(C)Cc2ccccc2)CC1 | / | / | / | / | 0.56µM* | /
CNC(=O)c1ccc(CN(C)C(=O)CCc2ncc(-c3ccc(C)cc3)o2)cc1 | / | / | / | / | -19% | /
SMILES | TRPML1 agonist | Vif-A3F inh | TRPML1 inh | Vif-A3G inh | 12-LOX inh | Glioma ERSR ind
CCC(C)Sc1ccc(N)c(C(F)(F)F)c1 (stereo not drawn) | / | / | / | / | -1% | /
NNc1nc2ccc(F)cc2s1 | 0 | 1% | 0 | 1% | 6.3µM* | 0%
Cc1nc(-c2ccccc2)ccc1C(=O)N1CCS(=O)(=O)c2ccccc21 | / | / | / | / | -4% | /
CCCCNC(=O)c1cc(-c2ccc(OCC)cc2)nc2ccccc12 | / | / | / | / | -40% | /
Cc1cc(Cl)ccc1NC(=O)N1C[C@H](c2nc(-c3cccnc3)no2)[C@@H](C)C1 | / | / | / | / | 37% | /
CC(=O)c1ccc(-c2ccc(-c3cc(=O)oc4c(C(C)C)ccc(C)c34)cc2)cc1 | 64* | -4% | -1 | 3% | -17% | -1%
Nc1c(C(=O)C2CC2)sc2nc(-c3cccs3)cc(C(F)(F)F)c12 | 17 | 0.63µM* | 8 | -53% | 7% | -2%
COc1cc(OC)cc(C(=O)N2CCC3(CC2)NC(=O)N(c2cccc(Cl)c2)N3)c1 | / | / | / | / | 1.3µM* | /
COc1cccc(Nc2nc(-c3ccccc3)cs2)c1 | / | / | / | / | 1µM* | /
O=C(Cc1ccc(Cl)cc1)N1CCN(c2ccccc2O)CC1 | / | / | / | / | 32µM* | /
Cc1ccc(OC(C)C(=O)NN)cc1 (stereo not drawn) | / | / | / | / | 16% | /
CCN(CC)c1ccc2cc(-c3nc(-c4ccc(OC)cc4)cs3)c(=O)oc2c1 | 118* | -105% | -26 | 6% | -9% | -4%
O=C(/C=C/c1cc2ccccc2nc1N1CCOCC1)c1cccc(O)c1 | / | / | / | / | 16µM* | /
O=C(C1=C(O)C(=O)N(c2nncs2)C1c1ccccc1)c1cccs1 (stereo not drawn) | / | / | / | / | 0.56µM* | /
CC1CCC(C)[S+]1c1cc(O)ccc1O (stereo not drawn) | / | / | / | / | 10µM* | /
CC(C)(C)c1ccc(-c2cc(C[C@H]3CNCC[C@H]3CC(=O)NCc3cccs3)no2)cc1 | / | / | / | / | 40µM* | /
Cc1onc(-c2ccccc2)c1C(=O)NNC(=S)NC(=O)c1ccc(Cl)cc1Cl | 91* | -2% | 18 | -17% | ? | ?
CCCCCCCCN1C(=O)[C@H](CC(=O)NCc2cccs2)C[C@@]2(C(=O)OC)CC(C)(C)CC=C12 | / | / | / | / | 5% | /
NNc1cccc2ncccc12 | / | / | / | / | 3.5µM* | /
CC(C)(C)NC(=O)NC(=O)CSC1=Nc2ccccc2CS1 | / | / | / | / | -14% | /
O=c1c2ccccc2sn1-c1ccc(Cl)cc1 | 1 | -26% | -3 | -10% | 0.25µM* | -4%
COc1ccc(/C=C(\C#N)c2nc3ccccc3[nH]2)c(OC)c1 | / | / | / | / | 57% | /
